This is an account of results in PubChem BioAssay (NCI).

About 83,000 compounds went through this panel and 20% of them were active in at least one assay; those are over-represented in the sample as a whole.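 Growth was measured after 48 h exposure to one concentration of compound in 96-well plates. Values under 10 count as active.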 Unmarked numbers belong to inactive results. Active and inactive are the calls of the source.

The test system of one assay is TK-10 renal. The experiment in a line: NCI-60 one-dose screen, 48 h (100 = growth as untreated, 0 = no growth, -100 = all killed). The note with it: 10 µM unless noted.
Consider `COc1ccc(NC(=O)c2sc3nc(C)c(C(O)c4ccc(OC)cc4)cc3c2N)cc1` (stereo unspecified), for which the growth was 60.7%.

For the compound `O=C(OCc1nc2nc(Cl)nc(N3CCOCC3)c2[nH]1)n1ccnc1`, the growth is -77.4% (active).

For `CC(=O)c1c[nH]c2ccc(-c3ccnc(Nc4ccc(NC(=O)C5CCCC5)c(CN5CCOCC5)c4)n3)cc12`, the growth was 0.0909% (active).

In the case of `O=C(N/N=C/c1cccnc1)c1ccccc1Nc1cccc(C(F)(F)F)c1`, the growth is 97.2%.

For `CN1CCN(CCCOc2ccc3ncnc(Nc4ccc(Oc5cccc(C(F)(F)F)c5)c(Cl)c4)c3c2)CC1`, the growth is 19.3%.

`CN(C)Cc1c(-c2ccccc2)[nH]c2ccccc12`: the growth is 102%.

Turning to `C#CC(=O)Nc1cccc(Nc2nc3c(c(NCc4ccccc4)n2)CCCC3)c1`, the growth is -97.2% (active).

With `CS(=O)(=O)Nc1cc(-c2ccc3ncnc(Nc4ccc5[nH]ncc5c4)c3c2)cnc1Cl`, the growth is 65.6%.

In the case of `CSc1nnc2c(=O)n(C)c(=O)n(C)c2n1`, the growth was 99.9%.

Turning to `NC(=O)c1cccc(-c2ccccc2N2CCCCC2)c1`, the growth is 103%.

Consider `COc1cnccc1-c1nc2ccc3[nH]ncc3c2c2c1CCCC2`, for which the growth is 60.7%.

As for `c1ccc(-c2nnc(Nc3ccc4c(c3)OCCO4)o2)c(NCc2ccncc2)c1`, the growth is 50.9%.

With `CNC(=O)Nc1ccc(-c2nc(N3CCOCC3)nc3c2cnn3C2CCOCC2)cc1`, the growth is -38% (active).

For the compound `O=C(N/N=C/c1ccc(O)c(O)c1)c1sc2ccccc2c1Cl`, the growth is 109%.

As for `COc1cc(C2CC(c3cccc(Nc4ccncc4)c3)=NN2c2ccccc2)cc(OC)c1OC` (stereo unspecified), the growth is 82.8%.

On to `CC1(C)CC[C@]2(C(=O)NCC#CCN3CCOCC3)CC[C@]3(C)C(=CC[C@@H]4[C@@]5(C)Cc6c([nH]c7ccccc67)C(C)(C)[C@@H]5CC[C@]43C)[C@@H]2C1`, for which the growth is 95.7%.

Turning to `COc1ccc(-c2nn(Cc3ccccc3)c3c2-c2oncc2CC3)cc1OC`, the growth is 84.1%.

For `COc1ccc(CNC(=O)COc2ccc(/C=N/Nc3nc4ccccc4s3)cc2)cc1`, the growth is 86.9%.

The test system of another assay is ACHN renal. Described as above. The note with it: 10 µM unless noted.
Regarding `COc1ccc(NC(=O)c2sc3nc(C)c(C(O)c4ccc(OC)cc4)cc3c2N)cc1` (stereo unspecified), the growth was 36.3%.

Consider `N#Cc1c(NC(=O)c2cccc(Br)c2)sc2c1CCCC2`, for which the growth is 75.6%.

Turning to `O=C(OCc1nc2nc(Cl)nc(N3CCOCC3)c2[nH]1)n1ccnc1`, the growth was -100% (active).

With `CC(=O)O[C@]1(C(C)=O)CC[C@H]2[C@@H]3C=C(Cl)C4=CC(=O)CC[C@]4(C)[C@H]3CC[C@@]21C`, the growth is 108%.

In the case of `CC(=O)c1c[nH]c2ccc(-c3ccnc(Nc4ccc(NC(=O)C5CCCC5)c(CN5CCOCC5)c4)n3)cc12`, the growth is -5.66% (active).

`O=C(N/N=C/c1cccnc1)c1ccccc1Nc1cccc(C(F)(F)F)c1`: the growth was 100%.

Turning to `CN1CCN(CCCOc2ccc3ncnc(Nc4ccc(Oc5cccc(C(F)(F)F)c5)c(Cl)c4)c3c2)CC1`, the growth is -37.5% (active).

Turning to `CN(C)Cc1c(-c2ccccc2)[nH]c2ccccc12`, the growth is 106%.

`O=C(OC(OC(=O)c1cc(Cl)cc(Cl)c1)c1cccc2ccccc12)c1ccccc1` (stereo unspecified): the growth is 102%.

Regarding `CCC(C)C(N)C(=O)NNc1n[nH]c(=S)n1N` (stereo unspecified), the growth was 101%.

For the compound `CC[C@H](C)[C@@H]1NC(=O)[C@H](Cc2ccc(O)cc2)N(C)C(=O)[C@H](Cc2ccccc2)NC(=O)CN(C)C(=O)[C@@H]2CCCN2C(=O)[C@@H](Cc2ccccc2)N(C)C(=O)[C@H](CC(C)C)NC1=O`, the growth was 4.52% (active).

Regarding `C#CC(=O)Nc1cccc(Nc2nc3c(c(NCc4ccccc4)n2)CCCC3)c1`, the growth is -93.5% (active).

For the compound `CCCCCOc1ccc(/C=N/Nc2cc(C)nc3ccc(Br)cc23)cc1`, the growth is -26.2% (active).

With `COc1ccc(OC)c(/C=C/[C@H]2O[C@@H](C)[C@H](O)[C@@H]2O)c1`, the growth is 106%.

`COc1ccc(C(=O)c2cc(C)c(OC)c(C)c2)c(OC)c1O`: the growth was 22.5%.

For the compound `C=C1C(=O)O[C@H]2[C@H]1CC/C(CNC(=O)/C=C/c1ccc(Br)cc1)=C\CC[C@@]1(C)O[C@@H]21`, the growth is -58.6% (active).

For the compound `O=C(c1ccccc1)N1N=C(c2ccc(-n3ccc(C(F)(F)F)n3)cc2)CC1c1ccc[nH]1` (stereo unspecified), the growth was 90.6%.

With `CS(=O)(=O)Nc1cc(-c2ccc3ncnc(Nc4ccc5[nH]ncc5c4)c3c2)cnc1Cl`, the growth was 83.8%.
